Common to all, as to experiment: DAPPL (digital affinity profiling via proximity ligation, sequencing); 10 mM Tris-HCl pH 7.5, 50 mM NaCl, 1 mM DTT, 4% glycerol, room temperature, 30 min; GST-TFs on glutathione beads, 16-mer random dsDNA library, 0.1% formaldehyde crosslink after washing; high values mean tight binding
Settings in all cases: protein: recombinant; tags: N-terminal GST; dsDNA, one strand shown

One test addresses T1, ERF (Homo sapiens, UniProt P50548 1-548).
T1 sequence: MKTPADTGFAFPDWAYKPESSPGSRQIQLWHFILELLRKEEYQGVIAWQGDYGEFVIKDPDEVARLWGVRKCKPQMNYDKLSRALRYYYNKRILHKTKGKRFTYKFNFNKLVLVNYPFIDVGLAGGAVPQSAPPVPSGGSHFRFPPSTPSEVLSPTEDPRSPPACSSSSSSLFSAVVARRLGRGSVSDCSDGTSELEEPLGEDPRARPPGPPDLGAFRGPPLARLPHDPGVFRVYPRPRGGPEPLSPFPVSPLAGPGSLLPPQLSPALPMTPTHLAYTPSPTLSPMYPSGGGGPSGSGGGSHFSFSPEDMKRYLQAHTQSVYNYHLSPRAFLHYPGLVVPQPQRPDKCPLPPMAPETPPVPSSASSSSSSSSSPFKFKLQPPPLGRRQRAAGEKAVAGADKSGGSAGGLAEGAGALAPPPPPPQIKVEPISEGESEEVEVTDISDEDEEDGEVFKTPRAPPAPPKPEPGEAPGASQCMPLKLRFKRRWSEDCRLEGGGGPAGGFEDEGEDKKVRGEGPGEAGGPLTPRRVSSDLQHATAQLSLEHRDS
Summed up: (§1)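 Binding signal is given per hexamer as its read frequency for a factor divided by its frequency in the tag-only sample. GST-fused human transcription factors were expressed in yeast, captured on glutathione beads, barcoded with DNA and pooled with that sample, then incubated with 200 nmole of a 16-mer random double-stranded DNA library in Tris/NaCl/DTT/glycerol buffer for 30 min at room temperature. The pools were then washed, crosslinked, proximity-ligated, amplified by PCR and sequenced on an Illumina NextSeq500.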

In the next test the target is T2, ETV3L (Homo sapiens, UniProt Q6ZN32 1-361).
T2 sequence: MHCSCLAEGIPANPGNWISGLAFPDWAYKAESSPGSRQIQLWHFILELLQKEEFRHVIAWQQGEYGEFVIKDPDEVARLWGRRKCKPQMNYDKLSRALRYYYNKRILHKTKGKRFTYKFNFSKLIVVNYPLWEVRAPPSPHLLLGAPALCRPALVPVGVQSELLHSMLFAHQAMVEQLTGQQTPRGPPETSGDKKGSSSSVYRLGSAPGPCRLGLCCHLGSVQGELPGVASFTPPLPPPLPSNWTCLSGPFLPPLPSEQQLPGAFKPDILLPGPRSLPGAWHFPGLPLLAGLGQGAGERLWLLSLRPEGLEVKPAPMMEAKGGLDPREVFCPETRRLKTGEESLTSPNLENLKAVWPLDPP
Summed up: as §1

Another test concerns the target T3, ETS2 (Homo sapiens, UniProt P15036 1-469).
T3 sequence: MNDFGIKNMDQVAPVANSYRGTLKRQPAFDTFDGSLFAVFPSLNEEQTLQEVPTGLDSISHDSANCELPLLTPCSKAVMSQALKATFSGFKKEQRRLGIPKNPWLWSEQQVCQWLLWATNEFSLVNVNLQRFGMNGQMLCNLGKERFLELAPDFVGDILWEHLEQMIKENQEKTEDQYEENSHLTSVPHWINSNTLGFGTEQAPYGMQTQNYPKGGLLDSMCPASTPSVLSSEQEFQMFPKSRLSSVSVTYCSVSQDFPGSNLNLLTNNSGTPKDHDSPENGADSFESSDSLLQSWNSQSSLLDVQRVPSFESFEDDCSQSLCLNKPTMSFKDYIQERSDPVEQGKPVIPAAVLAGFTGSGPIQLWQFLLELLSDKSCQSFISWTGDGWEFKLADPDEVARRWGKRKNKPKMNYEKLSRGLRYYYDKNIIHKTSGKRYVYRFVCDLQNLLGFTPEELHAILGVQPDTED
Put shortly:
as §1

In a further test the target is T4, SPDEF (Homo sapiens, UniProt O95238 1-335).
T4 sequence: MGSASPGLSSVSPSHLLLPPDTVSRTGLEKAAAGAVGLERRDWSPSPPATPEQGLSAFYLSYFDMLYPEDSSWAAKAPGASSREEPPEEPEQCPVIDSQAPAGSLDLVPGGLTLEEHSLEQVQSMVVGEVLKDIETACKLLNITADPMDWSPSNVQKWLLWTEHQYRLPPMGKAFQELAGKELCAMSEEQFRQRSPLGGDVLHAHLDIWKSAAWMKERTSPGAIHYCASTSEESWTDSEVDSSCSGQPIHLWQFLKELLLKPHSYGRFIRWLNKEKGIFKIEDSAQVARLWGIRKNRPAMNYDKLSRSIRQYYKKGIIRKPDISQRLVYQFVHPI
Summed up: as §1

Another test deals with T5, ETV7 (Homo sapiens, UniProt Q9Y603 1-341).
T5 sequence: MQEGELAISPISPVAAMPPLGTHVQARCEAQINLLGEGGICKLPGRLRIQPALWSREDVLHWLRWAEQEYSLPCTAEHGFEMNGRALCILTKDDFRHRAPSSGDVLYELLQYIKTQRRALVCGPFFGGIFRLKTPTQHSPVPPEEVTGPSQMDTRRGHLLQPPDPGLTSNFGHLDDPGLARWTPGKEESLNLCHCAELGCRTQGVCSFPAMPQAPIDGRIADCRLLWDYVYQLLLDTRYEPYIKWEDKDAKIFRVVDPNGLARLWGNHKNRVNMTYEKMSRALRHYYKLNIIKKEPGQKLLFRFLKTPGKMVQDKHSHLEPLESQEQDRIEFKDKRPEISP
Summed up:
as §1

Another test deals with T6, ELF5 (Homo sapiens, UniProt Q9UKW6-2 1-255).
T6 sequence: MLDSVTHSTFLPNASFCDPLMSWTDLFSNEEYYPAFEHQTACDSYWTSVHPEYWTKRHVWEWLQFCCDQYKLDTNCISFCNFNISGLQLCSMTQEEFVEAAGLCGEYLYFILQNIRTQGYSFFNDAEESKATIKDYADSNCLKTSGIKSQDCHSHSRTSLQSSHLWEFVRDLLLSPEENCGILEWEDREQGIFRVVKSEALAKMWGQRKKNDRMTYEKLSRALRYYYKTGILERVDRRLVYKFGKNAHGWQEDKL
Summed up: as §1

Another test deals with T7, ETV3 (Homo sapiens, UniProt P41162-2 1-143).
T7 sequence: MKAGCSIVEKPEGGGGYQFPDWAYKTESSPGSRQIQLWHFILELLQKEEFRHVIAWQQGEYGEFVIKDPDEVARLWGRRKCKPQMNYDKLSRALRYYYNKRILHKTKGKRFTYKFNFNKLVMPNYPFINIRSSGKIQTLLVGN
Summed up:
as §1

Another test concerns the target ETV6 (Homo sapiens, UniProt P41212 1-452). Put shortly:
as §1

ETV6, sequence (P41212 whole entry): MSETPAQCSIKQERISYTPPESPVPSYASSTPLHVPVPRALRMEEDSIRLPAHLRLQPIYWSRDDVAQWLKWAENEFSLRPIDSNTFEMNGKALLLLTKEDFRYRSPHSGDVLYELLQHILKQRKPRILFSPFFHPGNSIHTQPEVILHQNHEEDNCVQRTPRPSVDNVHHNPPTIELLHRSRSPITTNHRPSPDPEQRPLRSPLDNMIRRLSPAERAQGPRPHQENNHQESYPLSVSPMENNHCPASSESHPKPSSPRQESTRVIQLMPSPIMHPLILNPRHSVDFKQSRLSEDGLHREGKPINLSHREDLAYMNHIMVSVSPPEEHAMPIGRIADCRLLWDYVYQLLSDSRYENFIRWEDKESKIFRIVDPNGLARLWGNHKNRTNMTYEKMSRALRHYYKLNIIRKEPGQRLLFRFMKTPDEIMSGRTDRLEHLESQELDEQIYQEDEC

Take TGCCCC: the binding signal with ERF was 1.15 fold enrichment (6-mer frequency, TF over GST control); with ETV3L, 1.28 fold enrichment (6-mer frequency, TF over GST control); with ETS2, 1.12 fold enrichment (6-mer frequency, TF over GST control); with SPDEF, 1.21 fold enrichment (6-mer frequency, TF over GST control); with ETV7 it was 1.18 fold enrichment (6-mer frequency, TF over GST control); with ELF5 it was 1.18 fold enrichment (6-mer frequency, TF over GST control). The binding signal in the test with ETV3 was 1.3 fold enrichment (6-mer frequency, TF over GST control); with ETV6, 1.24 fold enrichment (6-mer frequency, TF over GST control).

Turning to TTAATC, the binding signal with ERF was 1.19 fold enrichment (6-mer frequency, TF over GST control); with ETV3L, 1.21 fold enrichment (6-mer frequency, TF over GST control); with ETS2 it was 1.29 fold enrichment (6-mer frequency, TF over GST control); in the test with SPDEF it was 1.26 fold enrichment (6-mer frequency, TF over GST control); with ETV7, 1.1 fold enrichment (6-mer frequency, TF over GST control); with ELF5, 1.18 fold enrichment (6-mer frequency, TF over GST control). Besides, the binding signal in the test with ETV3 is 1.24 fold enrichment (6-mer frequency, TF over GST control); with ETV6, 1.21 fold enrichment (6-mer frequency, TF over GST control).

TTATTC: the binding signal with ERF is 1.45 fold enrichment (6-mer frequency, TF over GST control); with ETV3L it was 1.47 fold enrichment (6-mer frequency, TF over GST control); with ETS2, 1.37 fold enrichment (6-mer frequency, TF over GST control); with SPDEF, 1.41 fold enrichment (6-mer frequency, TF over GST control); with ETV7, 1.43 fold enrichment (6-mer frequency, TF over GST control); with ELF5 it was 1.34 fold enrichment (6-mer frequency, TF over GST control). Moreover, the binding signal with ETV3 is 1.29 fold enrichment (6-mer frequency, TF over GST control); in the test with ETV6 it was 1.32 fold enrichment (6-mer frequency, TF over GST control).

For CCCTTG, the binding signal in the test with ERF is 1.24 fold enrichment (6-mer frequency, TF over GST control); with ETV3L it was 1.08 fold enrichment (6-mer frequency, TF over GST control); with ETS2 it was 1.16 fold enrichment (6-mer frequency, TF over GST control); with SPDEF it was 1.28 fold enrichment (6-mer frequency, TF over GST control); with ETV7 it was 1.18 fold enrichment (6-mer frequency, TF over GST control); with ELF5, 1.1 fold enrichment (6-mer frequency, TF over GST control). Further, the binding signal with ETV3 was 1.13 fold enrichment (6-mer frequency, TF over GST control); with ETV6, 1.17 fold enrichment (6-mer frequency, TF over GST control).

As for AAAAAC, the binding signal with ERF is 1.22 fold enrichment (6-mer frequency, TF over GST control); with ETV3L, 1.25 fold enrichment (6-mer frequency, TF over GST control); with ETS2, 1.29 fold enrichment (6-mer frequency, TF over GST control); in the test with SPDEF it was 1.23 fold enrichment (6-mer frequency, TF over GST control); with ETV7, 1.29 fold enrichment (6-mer frequency, TF over GST control); with ELF5, 1.3 fold enrichment (6-mer frequency, TF over GST control). The binding signal is 1.2 fold enrichment (6-mer frequency, TF over GST control) in the test with ETV3 and 1.26 fold enrichment (6-mer frequency, TF over GST control) in the test with ETV6.

On to CCCTGC, for which the binding signal was 1.18 fold enrichment (6-mer frequency, TF over GST control) with ERF; 1.18 fold enrichment (6-mer frequency, TF over GST control) with ETV3L; 1.12 fold enrichment (6-mer frequency, TF over GST control) in the test with ETS2; 1.11 fold enrichment (6-mer frequency, TF over GST control) in the test with SPDEF; 1.22 fold enrichment (6-mer frequency, TF over GST control) with ETV7; 1.2 fold enrichment (6-mer frequency, TF over GST control) with ELF5. Besides, the binding signal in the test with ETV3 is 1.22 fold enrichment (6-mer frequency, TF over GST control); in the test with ETV6 it was 1.2 fold enrichment (6-mer frequency, TF over GST control).

Source of the values: PMC7862700, “An all-to-all approach to the identification of sequence-specific readers for epigenetic DNA modifications on cytosine”.
